Records with an inconclusive call do not appear. Activity calls are given as the source filed them. The call rests on the fitted dose curve; in most records, active means well fitted curve in the direction sought with a large enough effect; inconclusive means small, poorly fitted or top-dose-only effect, or another doubt; inactive means no such curve, though single readings can be large; an effect the other way counts as inactive or inconclusive. Residues, ends and D or L forms follow the SMILES beside them. *: point of attachment. Cbz = O=C(OCc1ccccc1)*
Tests used:
[1] = molecular target: DNA repair nuclease/redox regulator APEX1 (Homo sapiens) (UniProt P27695); assay: qHTS Validation Assay for Inhibitors of the Human Apurinic/apyrimidinic Endonuclease 1 (APE1) (AID 1705; further: potency means the concentration at half of the fitted maximal effect)
Outline: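 Substrate: 50 nM final fluorophore/quencher THF-abasic duplex. Enzyme preincubated with compounds 15 min, RT. Progress derived from fluorescence difference, third minus first kinetic read.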

[2] = Counterscreen for APE1 Inhibitors: Fluorescent Dye Displacement Validation Assay (AID 1707)
Outline: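 Loss of Thiazole Orange fluorescence marks promiscuous DNA binders. The dye (250 nM) is mixed with 50 nM abasic-site dsDNA in pH7.5 Tris buffer containing MgCl2, then compounds are added and emission is read once.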

[3] = molecular target: Endonuclease 4 (Escherichia coli (strain K12)) (UniProt P0A6C1); assay: Counterscreen for APE1 Inhibitors: qHTS Validation Assay for Inhibitors of Endonuclease IV (AID 1708)
Outline: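 Conditions: 2 nM enzyme, 50 nM TAMRA/BHQ-2 substrate, pH 7.5 Tris buffer with 2 mM MgCl2, RT. Compound preincubation 15 min; readout three fluorescence reads 60 s apart, third-minus-first.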

[4] = qHTS for differential inhibitors of proliferation of Plasmodium falciparum line 7G8 (AID 1815);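 further: parasite growth measured after three days of incubation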; further: potency means the concentration at half of the fitted maximal effect
[5] = qHTS for differential inhibitors of proliferation of Plasmodium falciparum line GB4 (AID 1816); details: Potency: Plasmodium falciparum GB4 proliferation inhibition;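 further: parasite growth measured after 72 h incubation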; further: potency means the concentration at half of the fitted maximal effect
[6] = qHTS for differential inhibitors of proliferation of Plasmodium falciparum line 3D7 (AID 1876); further: potency means the concentration at half of the fitted maximal effect
[7] = molecular target: alpha-glucosidase (Oryza sativa, rice) (UniProt Q653V4); assay: Counterscreen for Glucocerebrosidase Inhibitors: qHTS Assay for Rice alpha-Glucosidase at pH 5.0 (AID 997)
Outline: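 Endpoint fluorogenic assay at pH 5.0: compounds (0.7 nM to 77 uM) titrated against 4 nM rice enzyme and 400 uM 4-MU-alpha-glucoside for 20 min at room temperature; NaOH/glycine stop, read ex 365/em 440 nm, Hill-fitted AC50.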

[8] = molecular target: Alpha-galactosidase A (Homo sapiens) (UniProt P06280); assay: Counterscreen for Glucocerebrosidase Inhibitors: qHTS Assay for Human alpha-Galactosidase at pH 4.5 (AID 992)
Outline: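 Each compound is preincubated briefly with 2 nM enzyme before substrate addition (80 uM); plates then sit 20 min at ambient temperature, are quenched with 1M NaOH/1M glycine, and read fluorometrically.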

Measured: Potency

Sequence of Alpha-galactosidase A (Homo sapiens) (P06280 whole entry, looked up): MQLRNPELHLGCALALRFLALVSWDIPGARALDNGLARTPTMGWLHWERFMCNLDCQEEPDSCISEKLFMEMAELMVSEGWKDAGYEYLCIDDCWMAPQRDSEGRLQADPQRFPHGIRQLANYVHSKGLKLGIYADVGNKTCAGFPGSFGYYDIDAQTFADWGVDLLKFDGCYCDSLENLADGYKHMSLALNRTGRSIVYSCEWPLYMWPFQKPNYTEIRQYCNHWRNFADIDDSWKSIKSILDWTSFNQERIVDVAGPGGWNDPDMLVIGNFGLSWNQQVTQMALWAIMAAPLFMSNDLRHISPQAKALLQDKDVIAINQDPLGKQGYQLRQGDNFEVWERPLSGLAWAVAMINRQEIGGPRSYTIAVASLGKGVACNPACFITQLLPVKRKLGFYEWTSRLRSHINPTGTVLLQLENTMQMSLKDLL
Sequence of DNA repair nuclease/redox regulator APEX1 (Homo sapiens) (P27695 whole entry, looked up): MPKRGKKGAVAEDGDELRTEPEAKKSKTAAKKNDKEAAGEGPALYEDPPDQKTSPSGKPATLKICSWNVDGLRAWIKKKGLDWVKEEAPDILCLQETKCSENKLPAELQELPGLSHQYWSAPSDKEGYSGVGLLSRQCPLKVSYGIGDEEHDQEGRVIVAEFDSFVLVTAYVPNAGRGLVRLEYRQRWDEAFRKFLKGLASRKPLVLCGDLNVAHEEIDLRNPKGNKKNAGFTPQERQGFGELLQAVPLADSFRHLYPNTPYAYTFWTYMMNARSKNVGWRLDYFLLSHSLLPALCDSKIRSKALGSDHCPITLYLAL

CC(=O)[C@H]1CCC2C3CC=C4C[C@@H](OS(=O)(=O)O)CC[C@]4(C)C3CC[C@@]21C (stereo partly specified)
inactive: [1] | [2] | [3] | [4] | [5] | [6]

CCCC(=O)NCCc1c2n(c3ccc(OC)cc13)CCCc1ccccc1-2
active: [4] 3.55 µM | [5] 11.2 µM
inactive: [7] | [1] | [2]

O=C1Nc2ccc(I)cc2/C1=C/c1cc(Br)c(O)c(Br)c1
inactive: [8] | [7] | [2] | [3]
active: [4] 8.91 µM | [5] 14.1 µM | [6] 14.1 µM

[N-]=[N+]=Nc1ccc(C(=O)CSC[C@H](NC(=O)CC[C@H](N)C(=O)O)C(=O)NCC(=O)O)cc1
active: [1] 20 µM
inactive: [2] | [4] | [6]

CCCCC[C@H](CC(=O)NO)C(=O)N[C@H](C(=O)N1CCC[C@H]1CO)C(C)C
active: [4] 2.24 µM | [5] 2 µM | [6] 1.78 µM
inactive: [1] | [2] | [3]

N=C(N)c1ccc(OCCCCCOc2ccc(C(=N)N)cc2)cc1 (tested in a mixture with another compound)
active: [4] 0.282 µM | [5] 0.251 µM | [6] 0.0891 µM
inactive: [8] | [7] | [1] | [2]

NC(=O)c1cc[n+](CC2=C(C(=O)O)N3C(=O)[C@@H](NC(=O)[C@@H](c4ccccc4)S(=O)(=O)[O-])[C@H]3SC2)cc1
inactive: [2] | [4] | [5] | [6]
active: [1] 14.1 µM

COc1cc([C@@H]2c3cc4c(cc3[C@H](O)C3COC(=O)[C@@H]32)OCO4)cc(OC)c1OC (stereo partly specified)
inactive: [1] | [2]

COc1ccc2c(c1)c(CC(=O)O)c(C)n2C(=O)c1ccccc1
inactive: [8] | [7] | [1] | [2] | [3] | [4] | [5] | [6]

C=C1C(=O)O[C@@H]2[C@H]3O[C@]3(C)CCC=C(C)CC[C@@H]12
active: [4] 11.2 µM
inactive: [1] | [2]

O=C(N[C@@H](Cc1ccccc1)C(=O)CCl)OCc1ccccc1
active: [4] 8.91 µM | [5] 10 µM | [6] 11.2 µM
inactive: [7] | [1] | [2]

NCC(O)C1CCCCCCC1 (stereo unspecified)
active: [4] 12.6 µM | [5] 5.62 µM
inactive: [1] | [2] | [3] | [6]

S=C(S)N1CCCC1
inactive: [8] | [7] | [1] | [2]

O=c1ccc2c(OCCCCc3ccccc3)c3ccoc3cc2o1
inactive: [8] | [7] | [1] | [2]
active: [5] 11.2 µM

COc1ccc(NC(=O)c2ccc(-c3ccc(-c4noc(C)n4)cc3C)cc2)cc1N1CCN(C)CC1
active: [4] 4.47 µM | [5] 3.98 µM | [6] 2.82 µM
inactive: [8] | [7] | [1] | [2]

COc1ccccc1N1CCN(CCN(C(=O)c2ccc(F)cc2)c2ccccn2)CC1
inactive: [8] | [7] | [1] | [2] | [3]

CCn1c(=O)[nH]c2cc(Cl)c(Cl)cc21
inactive: [8] | [7] | [1] | [2] | [3] | [4] | [5] | [6]

NC(=Nc1ccccc1)NC(=O)c1nc(Cl)c(N)nc1N
active: [4] 8.91 µM | [5] 12.6 µM | [6] 3.55 µM
inactive: [7] | [1] | [2]

O=C(O)c1ccccc1Nc1cccc(OCc2ccc3ccccc3n2)c1
inactive: [8] | [7] | [1] | [2] | [6]

CC(C)(C)c1cc(/C=C(\C#N)C(N)=S)cc(C(C)(C)C)c1O
inactive: [8] | [7] | [2] | [3]
active: [4] 7.94 µM | [5] 7.94 µM | [6] 4.47 µM

Nc1ncnc2c1c(-c1ccc(Oc3ccccc3)cc1)cn2C1CCCC1
active: [4] 4.47 µM | [5] 2.51 µM | [6] 10 µM
inactive: [8] | [7] | [1] | [2]

N#CC(=C(\N)Sc1ccccc1N)/C(C#N)=C(/N)Sc1ccccc1N
active: [4] 2.51 µM | [5] 4.47 µM | [6] 3.98 µM
inactive: [1] | [2] | [3]

CC(C)[C@H](NC(=O)OCc1ccccc1)C(=O)N[C@H](C=O)Cc1ccccc1 (Cbz-Val-Phe-aldehyde)
active: [4] 7.08 µM | [5] 4.47 µM | [6] 2.82 µM
inactive: [8] | [7] | [1] | [2] | [3]

O=c1oc(Cl)c(Cl)c2ccccc12
inactive: [8] | [7] | [1] | [2] | [5] | [6]

Fc1ccc(CN(C2=NCCN2)c2c(Cl)cccc2Cl)cc1
active: [4] 6.31 µM | [5] 5.62 µM | [6] 11.2 µM
inactive: [8] | [7] | [1] | [2] | [3]

C[C@@]1(C2CCCC2)Cc2cc(OCC(=O)O)c(Cl)c(Cl)c2C1=O
inactive: [1] | [2] | [3] | [4] | [5] | [6]

O=C1OC(=O)C2C3CCC(O3)C12 (stereo unspecified)
inactive: [1] | [2] | [4] | [6]

Nc1nc2ccc(Cl)cc2c2nc(-c3ccco3)nn12
inactive: [8] | [7] | [1] | [2] | [3]

CCCCCCCC/C=C\CCCCCCCC(=O)NCCc1ccc(O)c(O)c1
active: [4] 7.08 µM | [5] 11.2 µM | [6] 8.91 µM
inactive: [7] | [1]

CC(/C=C/c1cccc(Oc2ccc(F)cc2)c1)N(O)C(N)=O (stereo unspecified)
inactive: [1] | [2] | [3]

CCC1(O)CC2CN(CCc3c([nH]c4ccccc34)[C@@](C(=O)OC)(c3cc4c(cc3OC)N(C)C3[C@]45CCN4CC=C[C@@](CC)([C@@H](OC(C)=O)[C@]3(O)C(=O)OC)[C@H]45)C2)C1 (stereo partly specified)
active: [4] 1.12 µM | [5] 2.51 µM | [6] 0.631 µM
inactive: [1] | [2] | [3]

— PubChem BioAssay (NCATS)
